From PubChem BioAssay (Tox21) come the findings set out here.

Inconclusive results are not listed. Unmarked numbers belong to inactive results. Calls of active or inactive are those of the source. Calls follow the shape of the dose curve; as a rule, active = well fitted cell-killing curve with a large enough effect in the repeat runs; inconclusive = weak or mixed curves, or effect the other way; inactive = no such curve, though single readings can be large or run the other way.
% is scaled to controls: 0 for no effect and ±100 for the full control effect; potency is read from the fitted curve at half-maximal effect.

This assay in a line: qHTS assay to identify small molecule antagonists of the glucocorticoid receptor (GR) signaling pathway - cell viability counter screen (AID 720693). Also: nearly all actives have a fitted effect of over 55% in size. To be noted: GR-bla HeLa viability, CellTiter-Glo luminescence, 18 h, with 5 nM dexamethasone present; series mostly up to 58.5 µM; viability change, negative = cytotoxic: at the top concentration. An excerpt: National Center for Advancing Translational Sciences [NCATS]
NIH Chemical Genomics Center [NCGC]
U.S. Environmental Protection Agency [EPA]
National Institutes of Environmental Health Sciences [NIEHS]
National Toxicology Program [NTP]
U.S. Food and Drug Administration [FDA]
The Glucocorticoid receptor (GR) is one of the members of the nuclear receptor family of ligand-dependent transcription factors. GR plays a critical role in carbohydrate, protein and lipid metabolisms and programmed cell death. CellSensor GR-bla HeLa cell line (Invitrogen) contains a beta-lactamase reporter gene under the control of the glucocorticoid response element stably integrated into HeLa cells, a cervical cancer cell line that expresses glucocorticoid receptor. The activation of the reporter gene under culture conditions can be detected by fluorescence intensity. This cell line has been used to screen the Tox21 10K compound library and to identify the compounds that inhibit the GR signaling. The cytotoxicity of the Tox21 compound library against the GR-bla HeLa cell line was tested in parallel by measuring the cell viability using CellTiter-Glo assay in the same wells.
Tox21 Assay Protocol Summary:
The GR-bla HeLa cells were dispensed at 1500 cells/5 ul/well in 1536-well black wall/clear bottom plates using a Multidrop Combi (ThermoFisher Scientific, Waltham, MA) dispenser. After the assay plates were incubated at a 37 C/5% CO2 incubator for 4 hours, 23 nL of compounds dissolved in DMSO, positive controls or DMSO only was transferred to the assay plate by a pintool station (Kalypsys, San Diego, CA), followed by addition of 1 uL of dexamethasone (5 nM, final concentration in the well). The plates were incubated at 37 C for 18 hours. After 1 uL of LiveBLAzerTM B/G FRET substrate was added using a Flying Reagent Dispenser (Aurora Discovery, San Diego, CA), the plates were incubated at room temperature (RT) for 2 hours, and fluorescence intensity was measured by an Envision plate reader (PerkinElmer, Shelton, CT). After measurement of bla assay, 3 ul CellTiter-Glo (Promega, Madison, WI) was added to measure the cytotoxicity and the plates were then incubated at RT for 30 min. The luminescence was measured using a ViewLux (Perkin Elmer) plate reader.
A general note: Quantitative high-throughput screening tests each substance at several concentrations.
Take `Brc1cc2ccccc2c2ccccc12`: the “viability change, negative = cytotoxic” value is 1.64% [at 78.9 µM].
Still for that read-out and setting: then `CCCCCCCC/C=C\CCCCCCCCO`, with 14.1%; and `CO[C@]1(NC(=O)CSC(F)F)C(=O)N2C(C(=O)O)=C(CSc3nnnn3CCO)CO[C@H]21`, with 8.46%.
Take `COc1cc(C(=O)NC2CCN(C)CC2)ccc1Nc1ncc2c(n1)N(C1CCCC1)CC(F)(F)C(=O)N2C`: the Potency was 22.5 µM (active).
Consider `CCC=CC#N`, for which the “viability change, negative = cytotoxic” value is -2.02%.
Regarding `Cc1[nH]cnc1CN1CCc2c(c3ccccc3n2C)C1=O`, the “viability change, negative = cytotoxic” value was 1.49%.
Regarding `CC1CC(C)C(=O)C1=O` (stereo not given), the “viability change, negative = cytotoxic” value is -7.59%.
The same measure, in the same setting: then `O=C(O)C[C@H](NC(=O)OCc1ccccc1)C(=O)O`, with 9.93%.
Same read-out and setting: to `CCCCCCCCCI` belongs 2.99% [at 78.9 µM]; to `O=C1c2ccccc2C(=O)C1c1ccc(Br)cc1`, 7.99%.
Still for that read-out and setting: to `CCC1(CO)COCOC1` belongs -1.31%.
For `C=C(C)[C@@H]1CCC2=CCC[C@@H](C)[C@]2(C)C1`, the “viability change, negative = cytotoxic” value was -3.69%.
`O=C1NCCN1CCO`: the “viability change, negative = cytotoxic” value is -5.97% [at 78.9 µM].
`CC(C)(C)C(=O)C(=O)O`: the “viability change, negative = cytotoxic” value was -9.03%.
The same measure, in the same setting: to `O=c1[nH]ncc2ccccc12` belongs 0.362%; to `Oc1c(I)cc(I)c2cccnc12`, 6.62%.
On the same count and under the same terms, to `O=C(/C=C/c1ccccc1)OCCc1ccccc1` belongs -9.12%.
On to `C=C(C)C(=O)OCCCCCCCCCCCCC`, for which the “viability change, negative = cytotoxic” value was 1.15%.
On the same count and under the same terms, to `C=C1CCC2CC1C2(C)C` (stereo not given) belongs -0.0445%; to `CCCCCCCCCCC(=O)O`, -4.54% [at 78.9 µM]; to `C=CC(=O)[O-].C=CC(=O)[O-].[Zn+2]`, 18.9%.
As for `CC(CCC(=O)O)C(=O)O` (stereo not given), the “viability change, negative = cytotoxic” value was 9.6%.
Regarding `C=C(C)C(=O)OCCOCCOC(=O)C(=C)C`, the “viability change, negative = cytotoxic” value is 7.96%.
As to `C[C@H]1c2cccc(O)c2C(O)=C2C(=O)[C@]3(O)C(O)=C(C(N)=O)C(=O)[C@@H](N(C)C)[C@@H]3[C@@H](O)[C@@H]21`, the “viability change, negative = cytotoxic” value was 1.46%.
Take `OC[C@H]1O[C@@H](n2cnc3c(=S)nc[nH]c32)[C@H](O)[C@@H]1O`: the “viability change, negative = cytotoxic” value was -22.2%.
In the case of `COc1cc(N)c(Cl)cc1C(=O)NC1CCN(CCCOc2ccc(F)cc2)CC1OC` (stereo not given), the “viability change, negative = cytotoxic” value was -0.184% [at 27 µM].
As for `O=c1cc(-c2ccccc2)oc2ccc3ccccc3c12`, the Potency was 54.9 µM (active).
On to `CC(C)(O)c1ccc(CNC(=O)c2cccnc2Oc2ccc3nonc3c2)cc1`, for which the “viability change, negative = cytotoxic” value was 4.01%.
The same measure, in the same setting: then `O=C1c2ccccc2C(=O)C1c1nc2ccccc2c(Br)c1O`, with 14.3%; and `CC1(C)O[C@@H]2C[C@H]3[C@@H]4C[C@H](F)C5=CC(=O)C=C[C@]5(C)[C@H]4[C@@H](O)C[C@]3(C)[C@]2(C(=O)CO)O1`, with -15.7% [at 27 µM]; and `CC[N+](CC)(CCNC(=O)C(=O)NCC[N+](CC)(CC)Cc1ccccc1Cl)Cc1ccccc1Cl`, with 4.83%.
As for `O=C1CCCCCCCCCCOCCCCO1`, the “viability change, negative = cytotoxic” value is 6.72%.
Regarding `CCCCCCCCN`, the “viability change, negative = cytotoxic” value was 7.02%.
For the compound `Brc1cc(Br)c(Oc2cc(Br)c(Br)cc2Br)cc1Br`, the “viability change, negative = cytotoxic” value was -12.7%.
On the same count and under the same terms, then `Cc1ccc(OC(=O)c2ccccc2O)cc1`, with 0.0939%.
Turning to `CN1C(=O)OC(C)(C)C1=O`, the Potency entry was “inactive”.
As to `CCC(C)COC(=O)CC(C)C` (stereo not given), the “viability change, negative = cytotoxic” value is -15%.
On to `CC(=O)OCC(=O)NCCCOc1cccc(CN2CCCCC2)c1`, for which the Potency entry was “inactive”.
With `Cc1c(C)c2c(c(C)c1OC(=O)CCC(=O)OCCO)CC[C@@](C)(CCC[C@H](C)CCC[C@H](C)CCCC(C)C)O2`, the Potency is 21.3 µM (active).
With `O=C1c2ccccc2C(=O)N1CCc1noc(-c2ccc(CN3CCCCCC3)s2)n1`, the “viability change, negative = cytotoxic” value was -2.29%.
